This is an account of results in paper PMC7862700, “An all-to-all approach to the identification of sequence-specific readers for epigenetic DNA modifications on cytosine”.

What all share (experiment): DAPPL (digital affinity profiling via proximity ligation, sequencing); 10 mM Tris-HCl pH 7.5, 50 mM NaCl, 1 mM DTT, 4% glycerol, room temperature, 30 min; GST-TFs on glutathione beads, 16-mer random dsDNA library, 0.1% formaldehyde crosslink after washing; high values mean tight binding
Test [1] has as its target T1, FLI1 (Homo sapiens, UniProt Q01543 1-452).
T1 sequence: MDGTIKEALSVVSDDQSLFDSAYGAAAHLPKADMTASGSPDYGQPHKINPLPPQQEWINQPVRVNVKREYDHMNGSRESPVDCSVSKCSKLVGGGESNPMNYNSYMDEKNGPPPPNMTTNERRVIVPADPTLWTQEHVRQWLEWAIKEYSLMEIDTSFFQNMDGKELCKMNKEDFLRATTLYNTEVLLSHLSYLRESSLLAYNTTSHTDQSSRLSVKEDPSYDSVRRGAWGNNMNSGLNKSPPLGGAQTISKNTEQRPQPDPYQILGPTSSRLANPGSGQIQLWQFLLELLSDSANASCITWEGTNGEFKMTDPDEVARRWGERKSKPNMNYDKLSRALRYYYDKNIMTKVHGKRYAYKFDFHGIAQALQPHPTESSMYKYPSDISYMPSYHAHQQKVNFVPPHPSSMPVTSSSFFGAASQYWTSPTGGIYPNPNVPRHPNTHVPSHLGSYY
Conditions: protein: recombinant; tags: N-terminal GST; dsDNA, one strand shown. In outline:
(§1)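 Sequencing on an Illumina NextSeq500 followed washing, crosslinking with 0.1% formaldehyde, proximity ligation (BsaI/T4 ligase, 1 h, 37 °C) and PCR amplification of pools that had been incubated for 30 min at room temperature with 200 nmole of a random double-stranded 16-mer DNA library in Tris/NaCl/DTT/glycerol buffer. Each pool held DNA-barcoded human transcription factors, expressed in yeast as GST fusions and captured on glutathione beads, plus a tag-only sample. Binding signal is a hexamer's read frequency for a factor divided by its frequency in the tag-only sample.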

In test [2] the target is T2, ELK1 (Homo sapiens, UniProt P19419 1-428).
T2 sequence: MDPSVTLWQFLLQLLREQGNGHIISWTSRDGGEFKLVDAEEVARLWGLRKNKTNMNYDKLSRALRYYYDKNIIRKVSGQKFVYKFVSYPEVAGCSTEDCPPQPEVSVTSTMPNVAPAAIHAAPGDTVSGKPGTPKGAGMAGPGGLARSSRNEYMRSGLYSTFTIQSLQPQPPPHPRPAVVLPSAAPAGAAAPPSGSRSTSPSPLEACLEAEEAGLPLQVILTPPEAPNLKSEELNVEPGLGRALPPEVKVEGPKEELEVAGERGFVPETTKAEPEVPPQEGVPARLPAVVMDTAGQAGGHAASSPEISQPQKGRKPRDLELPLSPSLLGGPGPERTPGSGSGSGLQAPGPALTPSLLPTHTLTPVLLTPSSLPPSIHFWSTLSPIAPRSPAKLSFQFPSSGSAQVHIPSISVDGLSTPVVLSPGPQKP
To be noted: protein: recombinant; tags: N-terminal GST; dsDNA, one strand shown. In outline: as §1

The target in test [3] is T3, GABPA (Homo sapiens, UniProt Q06546 1-454).
T3 sequence: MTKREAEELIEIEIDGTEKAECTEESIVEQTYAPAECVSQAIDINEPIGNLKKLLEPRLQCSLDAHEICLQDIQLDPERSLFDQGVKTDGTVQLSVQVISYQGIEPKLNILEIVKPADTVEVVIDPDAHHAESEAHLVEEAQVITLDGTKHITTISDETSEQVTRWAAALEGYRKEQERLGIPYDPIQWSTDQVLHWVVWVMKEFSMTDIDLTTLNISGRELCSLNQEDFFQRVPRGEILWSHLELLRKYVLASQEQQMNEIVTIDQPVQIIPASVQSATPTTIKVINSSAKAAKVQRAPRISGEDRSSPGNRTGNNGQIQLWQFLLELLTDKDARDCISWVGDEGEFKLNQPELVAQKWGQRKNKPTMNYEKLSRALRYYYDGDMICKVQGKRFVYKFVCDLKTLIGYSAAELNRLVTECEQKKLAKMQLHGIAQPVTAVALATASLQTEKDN
To be noted: protein: recombinant; tags: N-terminal GST; dsDNA, one strand shown. In outline: as §1

Test [4] addresses T4, ERG (Homo sapiens, UniProt P11308 1-479).
T4 sequence: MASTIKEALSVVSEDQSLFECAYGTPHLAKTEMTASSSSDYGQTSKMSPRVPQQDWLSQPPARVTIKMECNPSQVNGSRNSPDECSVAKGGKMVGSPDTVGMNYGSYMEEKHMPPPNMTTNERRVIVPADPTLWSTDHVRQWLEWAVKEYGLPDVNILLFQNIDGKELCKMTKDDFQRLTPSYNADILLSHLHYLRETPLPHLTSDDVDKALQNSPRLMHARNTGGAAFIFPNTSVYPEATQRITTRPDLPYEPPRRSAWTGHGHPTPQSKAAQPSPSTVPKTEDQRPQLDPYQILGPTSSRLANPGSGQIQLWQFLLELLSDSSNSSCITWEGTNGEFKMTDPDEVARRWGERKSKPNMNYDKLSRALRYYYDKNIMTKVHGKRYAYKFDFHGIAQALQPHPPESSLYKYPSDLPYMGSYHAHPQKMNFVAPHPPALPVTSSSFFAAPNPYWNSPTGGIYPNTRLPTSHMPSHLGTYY
To be noted: protein: recombinant; tags: N-terminal GST; dsDNA, one strand shown. In outline: as §1

The target in test [5] is ELF1 (Homo sapiens, UniProt P32519 1-619). Conditions: protein: recombinant; tags: N-terminal GST; dsDNA, one strand shown. In outline: as §1
Chain of ELF1 (P32519 whole entry): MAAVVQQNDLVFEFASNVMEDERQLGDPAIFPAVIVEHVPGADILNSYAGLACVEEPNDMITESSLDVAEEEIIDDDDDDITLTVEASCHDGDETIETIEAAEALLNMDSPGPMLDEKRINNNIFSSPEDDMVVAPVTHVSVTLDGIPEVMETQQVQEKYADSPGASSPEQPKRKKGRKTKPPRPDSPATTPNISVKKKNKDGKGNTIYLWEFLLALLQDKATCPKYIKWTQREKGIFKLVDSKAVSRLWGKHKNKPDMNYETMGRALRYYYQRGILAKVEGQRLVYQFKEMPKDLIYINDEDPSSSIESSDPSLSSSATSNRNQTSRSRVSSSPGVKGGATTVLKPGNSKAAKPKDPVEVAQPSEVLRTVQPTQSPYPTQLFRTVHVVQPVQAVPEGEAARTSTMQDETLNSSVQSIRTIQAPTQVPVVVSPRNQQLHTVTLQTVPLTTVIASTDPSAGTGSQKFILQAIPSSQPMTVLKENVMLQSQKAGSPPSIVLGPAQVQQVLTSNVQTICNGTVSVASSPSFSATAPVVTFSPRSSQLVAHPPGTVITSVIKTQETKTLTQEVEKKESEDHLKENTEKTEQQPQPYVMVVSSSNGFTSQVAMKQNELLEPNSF
The target of test [6] is T5, EHF (Homo sapiens, UniProt Q9NZC4 1-300).
T5 sequence: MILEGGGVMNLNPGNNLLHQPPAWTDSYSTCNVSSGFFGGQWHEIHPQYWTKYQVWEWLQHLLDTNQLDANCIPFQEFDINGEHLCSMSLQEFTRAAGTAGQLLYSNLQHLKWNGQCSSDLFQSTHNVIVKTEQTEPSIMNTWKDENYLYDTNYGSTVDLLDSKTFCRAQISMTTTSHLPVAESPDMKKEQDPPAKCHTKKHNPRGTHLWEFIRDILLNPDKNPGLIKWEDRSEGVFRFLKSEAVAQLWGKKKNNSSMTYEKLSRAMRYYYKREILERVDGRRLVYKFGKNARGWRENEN
Conditions: protein: recombinant; tags: N-terminal GST; dsDNA, one strand shown. In outline: as §1

Test [7] has as its target SPI1 (Homo sapiens, UniProt P17947 1-270). To be noted: protein: recombinant; tags: N-terminal GST; dsDNA, one strand shown. The method in brief: as §1
In test [8] the target is SPIB (Homo sapiens, UniProt Q01892 1-262). To be noted: protein: recombinant; tags: N-terminal GST; dsDNA, one strand shown. In outline:
as §1

The target in test [9] is T6, ELK3 (Homo sapiens, UniProt P41970 1-407).
T6 sequence: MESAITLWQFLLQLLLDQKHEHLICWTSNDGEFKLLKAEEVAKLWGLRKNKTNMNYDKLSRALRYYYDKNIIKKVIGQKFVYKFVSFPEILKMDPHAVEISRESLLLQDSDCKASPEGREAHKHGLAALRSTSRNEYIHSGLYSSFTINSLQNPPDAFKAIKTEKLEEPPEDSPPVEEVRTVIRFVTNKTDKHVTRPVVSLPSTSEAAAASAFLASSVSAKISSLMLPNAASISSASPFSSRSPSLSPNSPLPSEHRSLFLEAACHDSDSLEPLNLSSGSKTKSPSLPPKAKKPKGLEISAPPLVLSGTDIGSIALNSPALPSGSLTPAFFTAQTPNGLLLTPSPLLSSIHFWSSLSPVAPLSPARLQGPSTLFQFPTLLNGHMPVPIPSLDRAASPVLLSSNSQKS
To be noted: protein: recombinant; tags: N-terminal GST; dsDNA, one strand shown. The method in brief:
as §1

The target of test [10] is T7, FEV (Homo sapiens, UniProt Q99581 1-238).
T7 sequence: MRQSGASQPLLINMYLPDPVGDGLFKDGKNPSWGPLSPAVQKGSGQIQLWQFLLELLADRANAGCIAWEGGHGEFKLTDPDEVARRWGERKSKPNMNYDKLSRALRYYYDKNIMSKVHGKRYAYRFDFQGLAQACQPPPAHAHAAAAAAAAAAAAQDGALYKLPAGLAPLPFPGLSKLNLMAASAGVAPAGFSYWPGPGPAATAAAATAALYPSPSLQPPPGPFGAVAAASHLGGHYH
To be noted: protein: recombinant; tags: N-terminal GST; dsDNA, one strand shown. The method in brief: as §1

The target in test [11] is ETV5 (Homo sapiens, UniProt P41161 1-510). Conditions: protein: recombinant; tags: N-terminal GST; dsDNA, one strand shown. In outline: as §1
Chain of ETV5 (P41161 whole entry): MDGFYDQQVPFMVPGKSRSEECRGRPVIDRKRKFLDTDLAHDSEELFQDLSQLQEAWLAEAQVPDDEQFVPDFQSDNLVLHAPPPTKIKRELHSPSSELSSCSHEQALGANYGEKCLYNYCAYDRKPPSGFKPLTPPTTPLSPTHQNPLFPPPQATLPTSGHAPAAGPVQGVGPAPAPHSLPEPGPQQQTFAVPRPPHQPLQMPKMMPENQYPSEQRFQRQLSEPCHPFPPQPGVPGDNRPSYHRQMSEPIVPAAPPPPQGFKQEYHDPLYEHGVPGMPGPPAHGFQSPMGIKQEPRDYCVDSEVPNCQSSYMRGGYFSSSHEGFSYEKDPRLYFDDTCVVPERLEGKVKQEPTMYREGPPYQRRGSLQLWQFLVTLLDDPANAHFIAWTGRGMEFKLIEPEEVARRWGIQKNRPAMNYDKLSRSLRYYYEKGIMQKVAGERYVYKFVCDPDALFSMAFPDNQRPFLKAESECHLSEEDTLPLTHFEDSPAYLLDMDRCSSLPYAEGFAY
Test [12] concerns the target HSF1 (Homo sapiens, UniProt Q00613 1-529). Conditions: protein: recombinant; tags: N-terminal GST; chain copies: 3; dsDNA, one strand shown. In outline:
as §1

Test [13] addresses T8, SPIC (Homo sapiens, UniProt Q8N5J4 1-248).
T8 sequence: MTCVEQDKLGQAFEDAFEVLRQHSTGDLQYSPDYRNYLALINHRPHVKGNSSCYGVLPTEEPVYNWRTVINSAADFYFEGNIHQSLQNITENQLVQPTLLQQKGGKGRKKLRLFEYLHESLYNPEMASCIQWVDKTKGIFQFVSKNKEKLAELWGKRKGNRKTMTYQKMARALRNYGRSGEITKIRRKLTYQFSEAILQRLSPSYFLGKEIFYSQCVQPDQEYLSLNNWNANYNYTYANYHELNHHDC
To be noted: protein: recombinant; tags: N-terminal GST; dsDNA, one strand shown. In outline:
as §1

Test [14] concerns the target ELF4 (Homo sapiens, UniProt Q99607 1-663). To be noted: protein: recombinant; tags: N-terminal GST; dsDNA, one strand shown. The method in brief: as §1
The target of test [15] is T9, ELK4 (Homo sapiens, UniProt P28324-2 1-405).
T9 sequence: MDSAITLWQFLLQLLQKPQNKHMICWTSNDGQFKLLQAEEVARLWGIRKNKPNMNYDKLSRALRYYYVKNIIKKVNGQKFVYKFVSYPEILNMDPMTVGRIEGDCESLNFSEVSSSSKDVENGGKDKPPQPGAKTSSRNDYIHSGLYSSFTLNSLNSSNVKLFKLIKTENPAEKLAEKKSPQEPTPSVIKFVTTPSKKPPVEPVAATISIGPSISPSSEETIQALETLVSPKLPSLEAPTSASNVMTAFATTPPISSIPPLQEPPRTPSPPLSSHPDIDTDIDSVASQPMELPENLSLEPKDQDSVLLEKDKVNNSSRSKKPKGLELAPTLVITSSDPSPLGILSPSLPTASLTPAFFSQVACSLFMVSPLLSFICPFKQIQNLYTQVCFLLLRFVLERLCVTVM
To be noted: protein: recombinant; tags: N-terminal GST; dsDNA, one strand shown. The method in brief:
as §1

Test [16] deals with T10, ETV2 (Homo sapiens, UniProt O00321 1-342).
T10 sequence: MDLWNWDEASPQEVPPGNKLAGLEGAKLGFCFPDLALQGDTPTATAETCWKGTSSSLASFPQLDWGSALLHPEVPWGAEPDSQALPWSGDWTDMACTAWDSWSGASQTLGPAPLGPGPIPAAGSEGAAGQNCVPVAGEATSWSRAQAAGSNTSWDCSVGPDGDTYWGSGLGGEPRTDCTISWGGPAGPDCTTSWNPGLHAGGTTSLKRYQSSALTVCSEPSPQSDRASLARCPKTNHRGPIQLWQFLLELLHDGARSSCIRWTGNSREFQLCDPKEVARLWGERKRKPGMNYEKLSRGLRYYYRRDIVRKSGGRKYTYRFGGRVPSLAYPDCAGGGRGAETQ
To be noted: protein: recombinant; tags: N-terminal GST; dsDNA, one strand shown. In outline:
as §1

The target of test [17] is CRX (Homo sapiens, UniProt O43186 1-299). Conditions: protein: recombinant; tags: N-terminal GST; dsDNA, one strand shown. The method in brief:
as §1

Test [18] addresses ETV1 (Homo sapiens, UniProt P50549 1-477). Conditions: protein: recombinant; tags: N-terminal GST; dsDNA, one strand shown. In outline:
as §1

Chain of ETV1 (P50549 whole entry): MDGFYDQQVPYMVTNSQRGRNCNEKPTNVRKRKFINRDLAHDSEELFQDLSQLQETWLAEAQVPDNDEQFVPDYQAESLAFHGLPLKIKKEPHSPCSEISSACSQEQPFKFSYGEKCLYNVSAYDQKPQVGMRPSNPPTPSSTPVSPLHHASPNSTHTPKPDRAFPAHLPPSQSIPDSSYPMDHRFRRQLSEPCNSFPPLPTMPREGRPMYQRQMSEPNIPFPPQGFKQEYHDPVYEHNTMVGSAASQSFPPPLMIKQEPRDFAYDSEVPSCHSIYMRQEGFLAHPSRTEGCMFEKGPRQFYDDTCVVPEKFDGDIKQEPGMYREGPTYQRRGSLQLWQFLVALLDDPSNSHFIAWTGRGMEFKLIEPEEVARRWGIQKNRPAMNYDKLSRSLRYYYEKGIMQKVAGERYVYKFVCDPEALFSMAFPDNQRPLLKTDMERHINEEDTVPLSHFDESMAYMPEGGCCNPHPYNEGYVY
Chain of SPIB (Q01892 whole entry): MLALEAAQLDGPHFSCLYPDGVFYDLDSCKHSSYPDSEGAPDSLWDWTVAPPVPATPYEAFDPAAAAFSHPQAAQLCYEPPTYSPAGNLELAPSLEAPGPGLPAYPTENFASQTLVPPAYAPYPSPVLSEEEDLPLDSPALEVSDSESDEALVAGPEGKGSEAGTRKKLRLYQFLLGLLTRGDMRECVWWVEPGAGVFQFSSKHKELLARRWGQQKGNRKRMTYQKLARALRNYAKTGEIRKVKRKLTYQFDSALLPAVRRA
Chain of ELF4 (Q99607 whole entry): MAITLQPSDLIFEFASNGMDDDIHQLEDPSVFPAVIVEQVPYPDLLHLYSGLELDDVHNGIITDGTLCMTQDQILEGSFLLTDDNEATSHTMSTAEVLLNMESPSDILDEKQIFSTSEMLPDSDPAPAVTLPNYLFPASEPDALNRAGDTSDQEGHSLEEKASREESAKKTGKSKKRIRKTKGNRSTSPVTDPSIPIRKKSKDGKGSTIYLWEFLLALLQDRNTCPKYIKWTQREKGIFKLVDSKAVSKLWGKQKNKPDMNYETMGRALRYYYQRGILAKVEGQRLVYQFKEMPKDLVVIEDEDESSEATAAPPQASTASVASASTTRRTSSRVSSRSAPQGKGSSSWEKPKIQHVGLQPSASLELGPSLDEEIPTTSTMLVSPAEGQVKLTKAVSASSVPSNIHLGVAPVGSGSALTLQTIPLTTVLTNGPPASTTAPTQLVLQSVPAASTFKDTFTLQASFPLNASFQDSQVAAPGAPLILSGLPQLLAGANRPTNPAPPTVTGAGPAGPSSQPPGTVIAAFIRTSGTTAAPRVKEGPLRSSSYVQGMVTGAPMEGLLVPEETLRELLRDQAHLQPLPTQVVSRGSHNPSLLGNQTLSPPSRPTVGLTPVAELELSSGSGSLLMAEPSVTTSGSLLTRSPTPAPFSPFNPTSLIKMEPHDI
Chain of HSF1 (Q00613 whole entry): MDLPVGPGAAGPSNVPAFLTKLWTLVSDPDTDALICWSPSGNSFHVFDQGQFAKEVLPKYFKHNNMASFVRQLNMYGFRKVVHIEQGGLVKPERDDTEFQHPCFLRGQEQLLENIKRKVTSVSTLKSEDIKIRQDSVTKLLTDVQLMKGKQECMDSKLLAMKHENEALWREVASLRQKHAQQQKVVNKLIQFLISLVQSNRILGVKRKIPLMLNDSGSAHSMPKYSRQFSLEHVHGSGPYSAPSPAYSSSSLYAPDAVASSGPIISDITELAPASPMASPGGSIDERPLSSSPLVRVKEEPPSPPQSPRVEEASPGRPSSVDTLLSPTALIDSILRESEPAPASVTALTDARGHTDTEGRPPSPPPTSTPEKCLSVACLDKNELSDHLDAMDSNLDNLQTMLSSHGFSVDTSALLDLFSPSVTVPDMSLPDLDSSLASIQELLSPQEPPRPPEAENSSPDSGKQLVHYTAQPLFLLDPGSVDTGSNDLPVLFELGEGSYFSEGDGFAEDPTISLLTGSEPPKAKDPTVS
Chain of CRX (O43186 whole entry): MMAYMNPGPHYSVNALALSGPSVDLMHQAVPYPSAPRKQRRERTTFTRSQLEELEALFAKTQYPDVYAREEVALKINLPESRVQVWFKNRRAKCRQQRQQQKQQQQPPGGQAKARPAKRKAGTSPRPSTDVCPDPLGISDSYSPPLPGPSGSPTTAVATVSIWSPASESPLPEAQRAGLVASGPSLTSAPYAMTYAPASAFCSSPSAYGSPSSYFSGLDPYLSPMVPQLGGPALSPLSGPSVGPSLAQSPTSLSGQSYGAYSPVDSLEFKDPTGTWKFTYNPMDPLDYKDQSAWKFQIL

In the case of ACTCCA, the binding signal in test [1] is 1.15 fold enrichment (6-mer frequency, TF over GST control); in test [2] it was 1.24 fold enrichment (6-mer frequency, TF over GST control); in [3], 1.29 fold enrichment (6-mer frequency, TF over GST control); in [4] it was 1.26 fold enrichment (6-mer frequency, TF over GST control); in [5], 1.21 fold enrichment (6-mer frequency, TF over GST control); in test [6], 1.17 fold enrichment (6-mer frequency, TF over GST control). Moreover, the binding signal was 1.23 fold enrichment (6-mer frequency, TF over GST control) in test [7]; 1.16 fold enrichment (6-mer frequency, TF over GST control) in test [8]; 1.17 fold enrichment (6-mer frequency, TF over GST control) in [9]; 1.21 fold enrichment (6-mer frequency, TF over GST control) in [10]; 1.24 fold enrichment (6-mer frequency, TF over GST control) in test [11]; 1.14 fold enrichment (6-mer frequency, TF over GST control) in test [12]. Moreover, the binding signal in test [13] is 1.18 fold enrichment (6-mer frequency, TF over GST control); in test [14], 1.23 fold enrichment (6-mer frequency, TF over GST control); in test [15], 1.05 fold enrichment (6-mer frequency, TF over GST control); in test [16] it was 1.15 fold enrichment (6-mer frequency, TF over GST control); in test [17] it was 1.06 fold enrichment (6-mer frequency, TF over GST control); in [18], 1.22 fold enrichment (6-mer frequency, TF over GST control).
